These results are taken from PubChem BioAssay AID504332 (National Center for Advancing Translational Sciences (NCATS), 2011).

The structures appear in SMILES notation. Hit rate of the full screen: of about 350,000 compounds, about 31,000 (8.9%) were called active. Where a call stands in place of a potency, no number is given. Roughly 15% stayed inconclusive and do not appear here. The sample holds actives, similar compounds and a random draw of the others, so the mix is not that of the screen. A number with no mark means an inactive call. Calls come from the whole dose curve; as a rule, active = well fitted inhibition curve with a large enough effect; inconclusive = small, poorly fitted or top-dose-only effect; inactive = no such curve, though single readings can be large or run the other way.
Potency is the fitted concentration of half-maximal effect.

Chain of Histone-lysine N-methyltransferase EHMT2 (Homo sapiens) (Q96KQ7 913-1193 limits assumed): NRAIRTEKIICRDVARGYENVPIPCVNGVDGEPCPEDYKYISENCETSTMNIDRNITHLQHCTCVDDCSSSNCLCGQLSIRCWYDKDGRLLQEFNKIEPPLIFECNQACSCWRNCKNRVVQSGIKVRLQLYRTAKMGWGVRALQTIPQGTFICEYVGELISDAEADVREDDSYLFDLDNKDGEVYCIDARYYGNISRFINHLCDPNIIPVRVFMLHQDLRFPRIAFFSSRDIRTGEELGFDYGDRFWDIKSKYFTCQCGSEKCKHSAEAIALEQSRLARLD

The target in this test is Histone-lysine N-methyltransferase EHMT2 (Homo sapiens) (UniProt Q96KQ7). The experiment in a line: qHTS Assay for Inhibitors of Histone Lysine Methyltransferase G9a. Note: nearly all actives have a fitted effect of over 75% in size. The conditions noted are these: G9a H3K9 monomethylation, AlphaScreen, 2 h; series mostly up to 59 µM. The method in brief:
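Enzyme 20 nM + cpd, 15 min RT; add b-H3K9 pep 500 nM / SAM 20 uM; 2 h RT; anti-H3K9me1 Ab 0.5 ug/mL + SA donor / anti-rabbit acceptor beads 20 ug/mL each, 10 min; AlphaScreen read.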
`CC(=O)Oc1ccc(N(C(C)=O)S(=O)(=O)c2ccc3ccccc3c2)cc1Br`: the Potency result was “inactive”.

Regarding `O=C(NC1CC1)c1ccc2c(c1)NC(=O)c1ccccc1S2`, the Potency entry is “inactive”. On the same count and under the same terms, the value for `O=C(CCc1ccccc1)NCc1ccc2c(c1)CCN2C(=O)c1ccccc1` was “inactive”.

Regarding `Cc1ccc(-n2ncc3c(=O)n(Cc4cccc(C(F)(F)F)c4)cnc32)cc1C`, the Potency entry is “inactive”.

On to `COc1cccc(CCNC(=O)COc2cccc3c2OC(C)(C)C3)c1`, for which the Potency result is “inactive”. Still for that read-out and setting: the same measure for `N#CC1=C(N)N(c2ccccc2)C2=C(C(=O)CCC2)C1c1ccccc1` (stereo not drawn): “inactive”. For the compound `O=C(O)c1ccc(NS(=O)(=O)c2ccc3c(c2)C(=O)c2cc(S(=O)(=O)Nc4ccc(C(=O)O)cc4)ccc2-3)cc1`, the Potency was 50.1 µM (active). As for `COc1ccccc1NC(=O)c1cc(N2C(=O)C3C4CCC(C4)C3C2=O)ccc1Cl` (stereo not drawn), the Potency entry is “inactive”. For the compound `Cc1ccc(-c2n[nH]c(=S)n2/N=C/c2cc3c(cc2[N+](=O)[O-])OCO3)cc1`, the Potency is 1.26 µM (active). In the case of `O=C(O)/C=C/c1ccc(S(=O)(=O)N2CCCCCC2)cc1`, the Potency result is “inactive”. On to `CCOC(=O)C(=O)Nc1nc(-c2ccccc2)c(CC)s1`, for which the Potency result is “inactive”. As to `O=C(C1CCN(C2CCN(Cc3cccc4c3OCO4)CC2)CC1)N1CCOCC1`, the Potency entry was “inactive”.

For `CCOC(=O)Cn1c(=O)n(Cc2ccc(OC)cc2)c(=O)c2cccnc21`, the Potency entry is “inactive”. Same read-out and setting: the same measure for `Cc1ccc(-c2cc(C(=O)N3CCc4ccccc4C3)no2)cc1`: “inactive”. In the case of `Cc1cc(C)cc(Nc2ncnc3onc(-c4ccc(F)cc4)c23)c1`, the Potency result was “inactive”.

For `Cc1noc(NS(=O)(=O)c2ccc(NC(=O)c3oc4ccc(F)cc4c3C)cc2)c1C`, the Potency entry was “inactive”. Same read-out and setting: the same measure for `Cc1ccc(Cl)cc1NC(=S)N(CCN(C)C)Cc1cccs1`: 39.8 µM (active). Same read-out and setting: the value for `O=C(Nc1ccccc1)OCc1cc(-c2ccc(Cl)cc2)on1` was “inactive”; that for `COc1ccc(Br)cc1C1CC(=O)Nc2c1c(C)nn2-c1nc(C)cc(C)n1` (stereo not drawn) was “inactive”. Turning to `O=C1c2ccccc2C(Nc2ccc3c(c2)OCCO3)N1Cc1ccco1` (stereo not drawn), the Potency is 39.8 µM (active).

`Cc1c(NS(=O)(=O)c2cc(C(=O)NCCc3ccc(F)cc3)cc(Cl)c2Cl)c(=O)n(-c2ccccc2)n1C`: the activity, negative = inhibition is -13.8% [at 102 µM]. On to `c1cnc(N2CCN(c3ccc4ccccc4n3)CC2)nc1`, for which the Potency result is “inactive”.

In the case of `COCCCn1c(SCC(=O)Nc2ccccc2)nnc1-c1ccncc1`, the Potency result was “inactive”. Take `CC1=Nc2cc(C(=O)N3CCC(C)CC3)ccc2Sc2ccc(Cl)cc21`: the Potency entry was “inactive”. Still for that read-out and setting: the same measure for `c1ccc(-n2nc3ccccc3n2)cc1`: “inactive”.

As for `COc1ccc(C(=O)Nc2onc3c2CCCC3)cc1`, the Potency result was “inactive”. On to `CCc1c(C)nc(N2CCN(Cc3ccccc3)CC2)[nH]c1=O`, for which the activity, negative = inhibition was -41.6% [at 12.7 µM].

With `CCN1N=C(c2ccccc2)CCC1=O`, the activity, negative = inhibition is 21.7% [at 0.501 µM]. Regarding `Cc1n[nH]c(=O)nc1N/N=C/c1cccs1`, the activity, negative = inhibition is 16.1% [at 102 µM]. Same read-out and setting: the value for `CCOc1ccc(CN2CCN(Cc3ccon3)CC2CCO)cc1` (stereo not drawn) was -37.7% [at 102 µM].

In the case of `COC(=O)c1ccc(NC(=O)c2cc(S(=O)(=O)N3CCC(C)CC3)cn2C)cc1`, the Potency entry is “inactive”. On the same count and under the same terms, the value for `Cc1ccccc1CS(=O)(=O)CC1Nc2ccc(C(=O)NCc3ccc(Cl)cc3)cc2NC1=O` (stereo not drawn) was 10 µM (active); that for `O=C(CCNS(=O)(=O)c1ccccc1C(F)(F)F)NCc1ccc2c(c1)OCO2` was “inactive”. `O=c1cc(CN2CCN(S(=O)(=O)/C=C/c3ccccc3)CC2)c2ccc(O)cc2o1`: the Potency result is “inactive”. As to `Cc1ccccc1NC(=O)Cn1c(=O)n(CC2CCC(C(=O)NCCc3ccccc3)CC2)c(=O)c2ccccc21` (stereo not drawn), the Potency result was “inactive”. Still for that read-out and setting: the same measure for `CC(OC(=O)CCCOc1ccccc1)C(=O)Nc1ccc(Cl)cn1` (stereo not drawn): “inactive”; for `CCN(CC)c1cc(NC2CCCCC2)c2c3c(onc13)-c1ccccc1C2=O`: 7.08 µM (active). Same read-out and setting: the value for `Cc1cc(C)n(-c2nc(O)cc(=O)[nH]2)n1` was 4.47 µM (active); that for `Cc1cc(NS(=O)(=O)c2ccc(NC(=O)c3cccnc3)cc2)nc(C)n1` was “inactive”. For the compound `CN(C)C(CNC(=O)c1ccc(OCc2cn3ccccc3n2)cc1)c1ccco1` (stereo not drawn), the Potency entry was “inactive”. The same measure, in the same setting: the same measure for `COc1cccc(-n2c(=S)sc3c(=O)n(-c4ccccc4C)c(SCC(=O)O)nc32)c1`: “inactive”; for `CCOC(=O)C(Sc1ncc(C#N)c(N)n1)C(C)C` (stereo not drawn): 39.8 µM (active). For the compound `Cc1cccc(C)c1NC(=O)CNC(=O)c1ccc2c(c1)OCCO2`, the Potency result is “inactive”. On the same count and under the same terms, the value for `CCCCN(Cc1ccccc1)C(=O)C1CCN(Cc2sccc2C)CC1` was 14.1 µM (active); that for `CCOC(=O)CCCNC(=O)COC(=O)/C=C/c1ccc2c(c1)OCO2` was “inactive”. Consider `CCC(CC)c1nn2cc(-c3ccccc3)nc2s1`, for which the Potency result is “inactive”. Same read-out and setting: the same measure for `CC(=O)Nc1c(C)nn(-c2ccccc2)c1N1CCC(C(=O)Nc2cc(Cl)ccc2C)CC1`: “inactive”; for `CCC1C/C(=C/c2cccs2)C(=O)/C(=C/c2cccs2)C1` (stereo not drawn): 39.8 µM (active). Consider `CCc1nnc(NC(=O)C2CC(=O)N(c3ccc4c(c3)OCCO4)C2)s1` (stereo not drawn), for which the Potency is 10 µM (active). `CC(=O)Nn1cc2c(=O)n(C)c(=O)n(C)c2c1`: the Potency was 35.5 µM (active). The same measure, in the same setting: the same measure for `O=C(Nc1cccc(-c2nc3ccccc3o2)c1)c1cccc(Br)c1`: “inactive”. As to `C=CCN1C(=NC(=O)COc2ccccc2)SC2CS(=O)(=O)CC21` (stereo not drawn), the activity, negative = inhibition is 16.1% [at 102 µM].

On to `COc1cc(OC)cc(C(=O)OCC(=O)Nc2ccc(F)cc2F)c1`, for which the Potency entry is “inactive”. Take `CCc1cccc(C)c1NS(=O)(=O)c1ccc(-c2cc(C)no2)s1`: the Potency result was “inactive”. For the compound `COc1cc(/C=N/Nc2ccc(C)cc2)cc(Br)c1O`, the Potency is 3.98 µM (active). Same read-out and setting: the same measure for `CCc1ccc(NC(=O)COC(=O)c2cccs2)cc1`: “inactive”; for `COC(=O)c1ccc(CN2CCCC(C(=O)Nc3cccc(-n4cnnn4)c3)C2)cc1` (stereo not drawn): “inactive”. Same read-out and setting: the same measure for `Cc1ccc(OCCNC(=O)CCNS(=O)(=O)c2ccc(Br)cc2)cc1`: “inactive”; for `Cc1c(NC(=O)Nc2ccc(F)c(Cl)c2)c(=O)n(-c2ccccc2)n1C`: “inactive”; for `COc1ccccc1NC(=O)C1=C(C)Nc2nc(SCC(=O)c3ccc(C)cc3)nn2C1c1ccccc1C` (stereo not drawn): “inactive”. In the case of `CCn1nc(C(=O)Nc2ccc(N3CCOCC3)cc2)c2ccccc2c1=O`, the activity, negative = inhibition is 17.9% [at 12.7 µM]. `O=C(NC1CC(=O)N(c2ccccc2)C1)c1ccco1` (stereo not drawn): the Potency entry was “inactive”. `COc1ccc(/C=N/NC(=O)c2cccc(C(F)(F)F)c2)cc1`: the Potency entry was “inactive”. `CC(C)c1nc(SCC(=O)Nc2cccc(C(=O)O)c2)c2c3c(sc2n1)CCCC3`: the activity, negative = inhibition is -2.84% [at 102 µM].

Regarding `Cc1cc2[nH]ncc2cc1NC(=S)NC(=O)c1ccccc1`, the Potency entry was “inactive”. Consider `Cc1cnc(C)c(N2CCN(C(=O)C3CCC(=O)N(CCc4cccc(F)c4)C3)CC2)n1` (stereo not drawn), for which the activity, negative = inhibition was 30.6% [at 102 µM].

Turning to `COc1ccc(Br)cc1/C=N/Nc1ccc(Cl)c(C(=O)O)c1`, the Potency is 14.1 µM (active). With `O=C(c1cccc(F)c1)N1CCC2(CC1)CCN(c1ccccc1)CC2`, the activity, negative = inhibition is -4.3% [at 12.7 µM]. For `COc1ccccc1N(C)S(=O)(=O)c1ccc(Cl)c(C(=O)Nc2ccncc2)c1`, the Potency entry was “inactive”. The same measure, in the same setting: the same measure for `O=C(CN1C(=O)C2C3C=CC(C3)C2C1=O)Nc1nc(-c2ccccn2)cs1` (stereo not drawn): 39.8 µM (active). On the same count and under the same terms, the same measure for `CCOc1ccc(CN2CCN(Cc3ccc(C)o3)CC2CCO)cc1` (stereo not drawn): 70.8 µM (active); for `Cc1ccc(CNS(=O)(=O)c2ccc(-c3cc(C(F)(F)F)on3)s2)cc1`: “inactive”. On the same count and under the same terms, the same measure for `Cc1ccc(CN2C(=O)N/C(=C/c3cc(C)n(-c4ccccn4)c3C)C2=O)cc1`: “inactive”; for `CCOc1ccc(CC(=O)NCCc2csc3nc(-c4ccccc4F)nn23)cc1`: “inactive”; for `CC(=O)N1CCCc2cc(S(=O)(=O)N3CCC(C(=O)NC4CCCCC4)CC3)ccc21`: “inactive”.

On to `COc1ccc(-c2nnc(SCC(=O)NC3CCCCC3)o2)cc1OC`, for which the Potency entry is “inactive”.

As to `CN1CCN(S(=O)(=O)c2ccc(Nc3ccc(F)cc3)nc2)CC1`, the Potency entry was “inactive”. Still for that read-out and setting: the value for `CC(=O)N[C@@H](C)C(=O)N1CCC(n2nccc2NC(=O)CCCc2ccccc2)CC1` was “inactive”; that for `O=C(NCCc1ccccc1)c1ccc2c(c1)N(Cc1ccccc1)C(=O)c1ccccc1S2(=O)=O` was “inactive”; that for `CCc1c(C)sc(NC(=O)c2ccc(Br)o2)c1C(=O)OC` was “inactive”. Same read-out and setting: the value for `C=CCn1c(SCC(=O)/C(C#N)=C(\C)N)nc2sc(C)c(C)c2c1=O` was “inactive”; that for `CNc1ccc(-c2nc(-c3ccccc3C)no2)cc1[N+](=O)[O-]` was “inactive”; that for `CCOc1cc(C(=O)NCCc2csc3nc(-c4ccc(C)cc4)nn23)cc(OCC)c1OCC` was “inactive”.

`Cc1ccc(OCC(=O)OCc2cc(=O)n3nc(C4CC4)sc3n2)cc1`: the Potency result was “inactive”. As to `CCN(CC)S(=O)(=O)c1cccc(-c2n[nH]c(=S)n2/N=C/c2ccc(C(=O)OC)cc2)c1`, the Potency was 1.41 µM (active). The same measure, in the same setting: the value for `Cc1ccc(C)c(N2CCN(C(=O)CCc3c(C)nc4c(c3C)c(=O)n(C)c(=O)n4C)CC2)c1` was “inactive”. With `CCOc1ccc(NC(=O)c2cc(S(=O)(=O)N3CCCC3)c[nH]2)cc1`, the Potency entry was “inactive”. The same measure, in the same setting: the same measure for `COc1ccc(C(=O)NNC(=S)NC(=O)c2ccccc2)cc1`: 22.4 µM (active); for `O=C1c2cccc3cccc(c23)N1CN1CCN(c2ccccn2)CC1`: “inactive”; for `COc1ccc(C2C(C(C)=O)=C(O)C(=O)N2Cc2cccnc2)cc1` (stereo not drawn): 20 µM (active). Turning to `CCOC(=O)c1ccc(NC(=O)c2ncn(-c3ccccc3)n2)cc1`, the Potency entry was “inactive”. As for `CC(CN1CCOCC1)OC(=O)c1ccc(C(C)(C)C)cc1` (stereo not drawn), the activity, negative = inhibition was 6.26% [at 0.501 µM]. On to `C=CCNC(=S)NNC(=O)c1ccc(Br)o1`, for which the activity, negative = inhibition was 7.59% [at 102 µM]. Same read-out and setting: the value for `Cc1nc(-c2ccccc2)sc1-c1nnc(C2CC2)o1` was 103% [at 102 µM]; that for `Cc1ccc(C)c(OCCC(=O)OCC(=O)c2ccc3c(c2)NC(=O)CO3)c1` was 6.89% [at 12.7 µM]. Turning to `COc1ccc(-c2noc(CCC(=O)N(C)c3ccccc3C)n2)cc1`, the Potency result was “inactive”. Still for that read-out and setting: the same measure for `COc1ccc(NC(=O)c2sc(N)nc2-c2ccccc2)cc1`: “inactive”; for `Cc1ccc(C(=O)NCCNS(=O)(=O)c2ccccc2)cc1`: “inactive”.
